Records with an inconclusive call do not appear. The source made the active and inactive calls. Calls come from the whole dose curve; as a rule, active = well fitted inhibition curve with a large enough effect; inconclusive = small, poorly fitted or top-dose-only effect; inactive = flat fitted curve, though single readings scatter. Non-standard residues stand in square brackets, D forms with d. Residues, ends and D or L forms follow the SMILES beside them. *: point of attachment. Dolaproine = CO[C@@H]([C@@H]1CCCN1)[C@@H](C)C(=O)O; Dil = CC[C@H](C)[C@H](NC)[C@@H](CC(=O)O)OC; NMe2Val = CC(C)[C@@H](C(=O)*)N(C)C

This test can be described thus: Identification of antibody-drug conjugate (ADC) payloads which are substrates of ATP-binding cassette drug efflux transporters: ABCG2-H460 cell line. To be noted: H460 MX20 (ABCG2) viability, CellTiter-Glo, 48 h. From the text:
Antibody-drug conjugates (ADCs) feature an antibody recognizing a specific protein joined to a potent toxic payload. Numerous antibody-drug conjugates have received FDA approval; however, clinical resistance arises. Resistance mechanisms include decreased expression or mutation of the antibody target, impaired payload release, or increased expression of ATP-binding cassette (ABC) efflux transporters associated with multidrug resistance. We therefore sought to characterize the interaction of ABC multidrug transporters with ADC payloads. We performed a high-throughput screen with 27 common ADC payloads using cells lines expressing ABC transporters P-glycoprotein (P-gp, encoded by ABCB1) or ABCG2 (encoded by ABCG2). Confirmatory assays were also performed using cells transfected to express P-gp, ABCG2, or MRP1 (encoded by ABCC1). Several commonly used ADC payloads were substrates of P-gp, including calicheamicin gamma1, monomethyl auristatin E, DM1, and DM4. All the pyrrolobenzodiazepines tested - SJG136, SGD-1882, SG2057, and SG3199 - were substrates of P-gp, ABCG2, and MRP1. […] These findings highlight the risk of transporter-mediated resistance with certain ADC payloads and underscore the importance of selecting payloads that evade ABC transporter recognition in future ADC development.
HEK-293 cells were transfected with empty vector (pcDNA) or vector containing the human ABCB1 (MDR-19), ABCG2 (R-5), or ABCC1 gene (MRP1) and were maintained in EMEM with 2 mg/mL G418 added to maintain transporter expression. The HeLa derivative KB-3-1 and the P-gp overexpressing KB-8-5-11 subline were maintained in DMEM; KB-8-5-11 additionally received 100 ng/mL colchicine. H460 parental cells were obtained from the Division of Cancer Treatment and Diagnosis Tumor Repository, National Cancer Institute at Frederick, MD and were cultured in RPMI. The ABCG2 expressing subline H460 MX20 was generated by selecting H460 cells in 20 nM mitoxantrone. Media in all cases was supplemented with 10% FBS and 1% penicillin-streptomycin. We explored 27 common ADC payloads, in two orthogonal, paired cell line sets-a drug selected and transfected set for each transporter--to identify substrates of the ABC transporters P-gp and ABCG2. Compounds were sourced from Levena Biopharma (San Diego, CA), Selleck Chem (Houston, TX), ChemieTek (Indianapolis, IN), or Microsource Discovery Systems (Gaylordsville, CT). Screening was performed as previously described. Briefly, cells were plated at a density of 500 cells/well in 1536 well plates with compounds added using a 1536-head pin tool (Kalypsys, San Diego CA). Cells were incubated with cytotoxic drugs and processed with CellTiter Glo reagent (Promega, Madison, WI) to determine viability after 48 hours. P-gp substrates were identified by comparing compound activity between paired sets of low-expressing (sensitive) and over-expressing (resistant) cell lines.
For `CC[C@@]1(O)C(=O)OCc2c1cc1n(c2=O)Cc2cc3ccccc3nc2-1`, the Potency was 9.5 nM (active). As to `CC[C@H](C)[C@@H]1NC(=O)CNC(=O)[C@H]2Cc3c([nH]c4cc(O)ccc34)S(=O)C[C@H](NC(=O)CNC1=O)C(=O)N[C@@H](CC(N)=O)C(=O)N1C[C@H](O)C[C@H]1C(=O)N[C@@H]([C@@H](C)[C@@H](O)CO)C(=O)N2` (stereo partly specified), the Potency was 948 nM (active). As to `CC[C@H](C)[C@@H]([C@@H](CC(=O)N1CCC[C@H]1[C@H](OC)[C@@H](C)C(=O)N[C@@H](Cc1ccccc1)C(=O)O)OC)N(C)C(=O)[C@@H](NC(=O)[C@H](C(C)C)N(C)C)C(C)C` (NMe2Val-V[Dil][Dolaproine]F-OH), the Potency is 42.3 nM (active). To `COc1cc2cc(C(=O)N3C[C@@H](CCl)c4c3cc(O)c3ccccc43)[nH]c2c(OC)c1OC` belongs 1.1 nM (active); to `CC[C@H](C)[C@@H]([C@@H](CC(=O)N1CCC[C@H]1[C@H](OC)[C@@H](C)C(=O)N[C@H](C)[C@@H](O)c1ccccc1)OC)N(C)C(=O)[C@@H](NC(=O)[C@H](C(C)C)N(C)C)C(C)C`, 1.3 nM (active); to `COc1cccc2c1C(=O)c1c(O)c3c(c(O)c1C2=O)C[C@@](O)(C(=O)CO)CC3OC1CC(N2CCOC(OC)C2)C(O)C(C)O1` (stereo partly specified), 3 nM (active).

These data come from PubChem BioAssay AID2061321 (National Center for Advancing Translational Sciences (NCATS), 2025).
